# Laboratory results as given in the supplement of paper PMC9694430.
# Structures can show the parent of a compound that is named as a salt.
# What was measured:
# Assay in all cases: thermal shift delta Tm vs DMSO control; higher = stronger stabilization (binding)
# Settings in all cases: 12.5 µM; protein concentration 2 µM
# [1] = tested on: LOC_OS04G57630-cb004
# Method in brief: (§1)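 Heating from 25°C to 95°C at 0.05°C/s, fluorescence was recorded for 19.5 μl wells of 2 μM E. coli-expressed, purified rice kinase domain in 100 mM potassium phosphate pH 7.5, 150 mM NaCl, 10% glycerol and 5 × SYPRO Orange with compound in DMSO. Boltzmann fits gave melting temperatures for this differential scanning fluorimetry assay. The shift reported is the mean of three replicates against the DMSO-only protein.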
# [2] = tested on: LOC_OS05G07850-cb002
# Method in brief: as §1
# [3] = tested on: LOC_OS05G16824-cb004
# Method in brief: as §1
# [4] = tested on: LOC_OS05G28520-cb001
# Method in brief: as §1
# [5] = tested on: LOC_OS05G30820-cb001
# Method in brief: as §1
# [6] = tested on: LOC_OS05G43570-cb004
# Method in brief: as §1
# [7] = tested on: LOC_OS06G16330-cb003
# Method in brief: as §1
# [8] = tested on: T1, LOC_OS06G22820-cb001
# T1 sequence (whole entry): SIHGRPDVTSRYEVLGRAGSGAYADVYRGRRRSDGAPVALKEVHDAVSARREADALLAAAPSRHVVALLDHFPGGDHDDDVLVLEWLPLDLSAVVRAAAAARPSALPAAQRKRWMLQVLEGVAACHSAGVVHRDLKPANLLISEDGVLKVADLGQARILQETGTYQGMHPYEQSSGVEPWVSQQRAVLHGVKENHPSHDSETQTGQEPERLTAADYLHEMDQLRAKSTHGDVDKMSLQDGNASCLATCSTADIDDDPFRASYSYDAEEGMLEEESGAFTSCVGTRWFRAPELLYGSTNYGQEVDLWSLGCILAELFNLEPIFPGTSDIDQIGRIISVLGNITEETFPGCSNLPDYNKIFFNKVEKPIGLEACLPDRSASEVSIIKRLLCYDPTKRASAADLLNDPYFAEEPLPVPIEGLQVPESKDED
# Method in brief: as §1
# [9] = tested on: LOC_OS07G06570-cb004
# Method in brief: as §1
# [10] = tested on: LOC_OS07G07230-cb001
# Method in brief: as §1
# 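Also: purified Escherichia coli-expressed rice kinase domain construct.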
# Chain of LOC_OS06G16330-cb003 (as listed by the source): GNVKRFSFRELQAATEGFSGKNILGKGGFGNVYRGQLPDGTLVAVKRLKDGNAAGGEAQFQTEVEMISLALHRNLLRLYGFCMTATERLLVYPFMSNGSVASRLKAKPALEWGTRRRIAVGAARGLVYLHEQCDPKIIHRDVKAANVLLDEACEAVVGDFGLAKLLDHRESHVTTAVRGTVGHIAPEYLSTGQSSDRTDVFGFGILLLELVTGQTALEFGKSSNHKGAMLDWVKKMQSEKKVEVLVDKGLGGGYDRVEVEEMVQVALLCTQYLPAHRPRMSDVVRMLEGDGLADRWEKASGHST
SMILES,thermal shift delta Tm [1] [°C],thermal shift delta Tm [2] [°C],thermal shift delta Tm [3] [°C],thermal shift delta Tm [4] [°C],thermal shift delta Tm [5] [°C],thermal shift delta Tm [6] [°C],thermal shift delta Tm [7] [°C],thermal shift delta Tm [8] [°C],thermal shift delta Tm [9] [°C],thermal shift delta Tm [10] [°C]
CNCc1ccc(-c2cc(-c3nc(-c4ccc(S(=O)(=O)C(C)C)cc4)cnc3N)on2)cc1,0.75,6.99,-0.05,0.89,0.64,0.33,0.7,0.87,1.23,0.32
C=CC(=O)Nc1ccc(CN2C(=O)N(c3cc(OC)cc(OC)c3)Cc3cnc(Nc4ccc(N5CCN(C)CC5)cc4)nc32)cc1,7.31,0.75,1.16,1.83,0.78,0.66,2.37,0.84,2.63,1.29
NC(=O)c1ccc2nc(-c3ccc(Oc4ccc(Cl)cc4)cc3)[nH]c2c1 [Chk2 Inhibitor II (BML-277)],-0.02,3.29,2.79,0.29,-0.18,0.06,0.28,0.74,-0.16,-0.75
O=c1cc(-c2cccc3c2Sc2ccccc2S3)oc(N2CCOCC2)c1,-0.22,0.85,0.1,0.74,0.44,0.13,-0.34,0.79,0.35,-0.3
Cn1cc(-c2ccc3nnc(Sc4ccc5ncccc5c4)n3n2)cn1,0.16,0.32,-3.78,0.44,0.68,0.24,0.16,0.36,1.36,0.51
NC(=O)c1ccc(N(C(N)=O)c2c(F)cccc2F)nc1-c1ccc(F)cc1F,0.21,-0.33,-5.64,0.58,0.41,0.22,-0.58,0.8,1.05,0.18
CC(C)(C)c1nc(-c2ccc(NC(=O)Nc3cccc(C(F)(F)F)c3)c3ccccc23)c2c(N)nccn12 [kira6],1.93,6.62,9.24,0.74,0.66,3.12,4.28,0.73,0.73,0.14
"Nc1nc2cc(-c3ccc4ncc(C(=O)N5CCOCC5)n4c3)ccc2o1 [Serabelisib (INK-1117,MLN-1117,TAK-117)]",0.92,2.64,6.24,0.55,0.04,0.35,0.24,0.5,1.85,0.61
COc1cc2c3cc1Oc1c(OC)c(OC)cc4c1[C@@H](Cc1ccc(O)c(c1)Oc1ccc(cc1)C[C@@H]3N(C)CC2)N(C)CC4 [Berbamine (dihydrochloride)],-0.01,-0.48,-7.42,-0.11,0.47,0.27,-0.31,0.13,0.83,0.33
CC1(C)OCCn2c1nc1c(N3CCOCC3)nc(-c3cnc(N)nc3)nc12,0.29,1.01,-0.61,0.5,0.57,0.76,2.07,0.14,1.2,0.43
COCCNCc1ccc(-c2cc3nccc(Oc4ccc(NC(=O)C5(C(=O)Nc6ccc(F)cc6)CC5)cc4F)c3s2)nc1 [Sitravatinib (MGCD516)],7.89,14.5,10.7,7.64,0.29,0.73,9.07,0.6,0.67,-0.46
COC(=O)c1ccc2c(c1)NC(=O)/C2=C(\Nc1ccc(N(C)C(=O)CN2CCN(C)CC2)cc1)c1ccccc1 [Nintedanib (BIBF 1120)],1.08,1.57,9.2,0.54,0.35,0.43,0.71,0.4,0.96,0.42
C=CC(=O)Nc1cccc(Nc2nc(Nc3ccc(Oc4ccnc(C(=O)NC)c4)cc3)ncc2F)c1,1.31,11,6.27,0.89,0.57,0.22,6.48,0.38,0.89,1.49
Nc1ncnc2c1c(-c1cnc3[nH]ccc3c1)nn2C1CCCC1,0.91,4.79,1.22,0.54,0.76,1.19,3.18,0.34,0.72,0.21
CC1=C(C(=O)Nc2ccc3[nH]ncc3c2)C(c2ccc(F)cc2)NC(=O)N1 (stereo not given),0.17,1.88,-1.25,0.01,0,1.03,1.01,0.88,1.97,0.55
O=C(Nc1c[nH]nc1-c1nc2ccc(CN3CCOCC3)cc2[nH]1)NC1CC1,3.7,14.2,14.9,0.46,4.77,1.2,10.7,0.86,0.71,0.15
COc1cc2ncnc(Oc3cccc(NC(=O)Nc4cc(C(C)(C)C(F)(F)F)on4)c3)c2cc1OC,0.6,2.95,-2.76,0.72,0.54,0.45,0.19,0.58,1.77,0.79
